Measured values as given in PubChem BioAssay AID493185 (National Center for Advancing Translational Sciences (NCATS), 2011).
Activity calls are given as the source filed them. A call without a number means that no potency is given here. The call rests on the fitted dose curve; in most records, active means well fitted activation curve with a large enough effect; inconclusive means small, poorly fitted or top-dose-only effect; inactive means no such curve, though single readings can be large or run the other way.

Experiment: Counterscreen for Identifying a Potential Treatment of Ataxia-Telangiectasia: Hit Validation
Conditions: cell-free AlphaLISA/AlphaScreen artifact counterscreen, PBS only, no cells; series mostly up to 76.9 µM
Procedure, shortened: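 Without cells, compounds at up to 76.7 uM final were combined with premixed anti-pKAP1/anti-KAP1 AlphaLISA bead reagents, protease inhibitors and lysis buffer; signal read after 6 hr at 25C to flag assay-platform artifacts.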
Potency means the concentration at half of the fitted maximal effect.

Compound	Potency
CCCCN(c1nc2ccccc2nc1Cl)S(=O)(=O)c1ccc(C)cc1	inactive
C/C(CCC1CC(C)OC1=O)=N\NC(N)=S (stereo not given)	inactive
CN(C)C(=O)c1nc2ccc(Cl)cn2c1CNCc1cccc(OC(F)(F)F)c1	inactive
COC(=O)Cn1ccc2cc(S(=O)(=O)N3CCCCC3)ccc21	inactive
CC(CCc1ccccc1)NC(=O)COC(=O)c1ccc(F)cc1 (stereo not given)	inactive
CCOc1ccc(NC2=NCC(=O)N2Cc2cccs2)cc1	inactive
CCOc1ccccc1CNC(=O)Cn1c(=O)oc2ccccc21	inactive
COc1cc(CCC(=O)OCC(=O)N2CCc3ccccc32)cc(OC)c1OC	inactive
CC(C)Nc1nc(Oc2ccc(=O)n(-c3ccccc3)n2)nc(N(C)C)n1	inactive
CCn1nc(C)c(CNC(=O)c2cc(COc3ccc(F)cc3Cl)on2)c1C	inactive
CCN(CC)c1ccc2c(Cl)c(Br)c(=O)oc2c1	inactive
Cc1ccc2c(c1)C(c1ccccc1)N(C(=O)CC(C)C)CC(=O)N2 (stereo not given)	inactive
O=C(NC12CC3CC(CC(C3)C1)C2)c1cccc(OC(F)F)c1	inactive
COc1ccc(C2(C)CC(C)(C)Nc3ccccc32)cc1 (stereo not given)	inactive
Cc1ccc(NC(=O)CSc2nnc([C@H](C)NC(=O)OC(C)(C)C)o2)c(C)c1	inactive
CN(C)S(=O)(=O)c1ccc(NC(=O)c2ccc([N+](=O)[O-])cc2)cc1	inactive
CC(C)c1ccc(-c2cc(C(=O)N3CCOCC3)c3cc(Br)ccc3n2)cc1	inactive
COc1ccc(C(=O)N2CCCC2(C#N)c2ccccc2)cc1[N+](=O)[O-] (stereo not given)	inactive
CC(=O)c1sc2nc(C)c3c(c2c1N)CCCC3	46.3 µM (active)
N#C/C(=C/c1ccc(F)cc1)C(N)=S	inactive

Compound	Potency
CN(CCc1ccccn1)C(=O)c1cc(COc2ccc(F)cc2F)on1	inactive
COc1ccc(CCNC(=O)C2CCN(S(=O)(=O)c3ccc(OC)c(OC)c3)CC2)cc1OC	inactive
Cc1[nH]c2c(C)cccc2c1CN1CCC(CO)(Cc2ccccc2)CC1	inactive
O=C(OCCc1cc2ccccc2c(=O)o1)c1cccc(Br)c1	inactive
CCOC(=O)c1c(CSc2ccsc2)n(C)c2cc(Br)c(O)c(CN(C)C)c12	inactive
COc1ccc(-c2csc(-c3ccc(O)cc3)n2)cc1	inactive
CSc1nc(SCC(=O)O)c2c3c(sc2n1)COC(C)(C)C3	inactive
COc1ccccc1NC(=O)C1CCCN(S(=O)(=O)c2ccc(-n3cnnn3)cc2)C1 (stereo not given)	inactive
COc1ccc(C(=O)CSc2nc3ncccc3[nH]2)cc1OC	inactive
Cc1cc2nc3ccc(=[N+](C)C)cc-3sc2cc1N	26 µM (active)
Cc1ccc2c(c1)C(=O)CC(O)(C(F)(F)F)O2 (stereo not given)	inactive
CCNC(=S)N(CCc1c(C)[nH]c2ccccc12)Cc1cccnc1	inactive
CCOC(=O)CN(C(=O)CSc1nnc(COc2ccc(OC)cc2)n1CC)c1ccccc1	inactive
Cc1cc(C)n2nc(C(=O)OCCOc3ccc(F)cc3)nc2n1	inactive
N#CCN1C(=O)C(=O)N(Cc2cccc(Cl)c2)C1=O	inactive
O=C(CN1CCN(Cc2ccccc2)CC1)Nc1ccc(Cl)cc1	inactive
COc1ccc2nc(NCCCNC(=O)c3cc(OC)c(OC)c(OC)c3)c(C#N)cc2c1	29.2 µM (active)
O=C(O)c1ccc(/C=C/c2nc3ccccc3c(=O)[nH]2)cc1	inactive
CCOC(=O)N1CCC(NC(=O)C2CCN(S(=O)(=O)c3cccc4cccnc34)CC2)CC1	inactive
O=C1NC(=Nc2ccccc2)CS1	inactive
